Records with an inconclusive call do not appear. Active and inactive are the calls of the source. Calls follow the shape of the dose curve; as a rule, active = well fitted inhibition curve with a large enough effect; inconclusive = small, poorly fitted or top-dose-only effect; inactive = no such curve, though single readings can be large or run the other way.
The compounds below were run on Zika virus NS2B-NS3 protease (unlinked complex) (assay: Primary screen GU Rhodamine qHTS for Zika virus inhibitors: Unlinked NS2B-NS3 protease assay (AID 1347159; also: nearly all actives have a fitted effect of over 60% in size)). Conditions: Recombinant ZIKV NS2B-NS3 protease, Rhodamine110 substrate fluorescence; series mostly up to 107 µM; activity change, negative = inhibition: at the top concentration.
Method in brief: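 Compounds, tested up to 114 microM, were incubated for 15 minutes with 25 nM unlinked NS2B-NS3 protease at pH 8.0. Cleavage of 1.5 microM Rhodamine110 substrate was then followed by fluorescence for 15 minutes.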
% is scaled to controls: 0 for no effect and ±100 for the full control effect; potency is read from the fitted curve at half-maximal effect.

SMILES | activity change, negative = inhibition | Potency
CS(=O)(=O)c1ccc(-c2nnc(/C=C/c3nnc(-c4ccc(C#N)cc4)o3)n2-c2ccccc2Cl)nc1 | -28.7% (inactive) | 
COC(=O)CC(O)CC(O)/C=C/c1c(C)ccc2c1C(O)CC(C)C2 (centres undefined) | 9.11% (inactive) | 
CC(=O)O[C@H]1[C@H](O[C@H]2[C@@H]3C=CO[C@@H](O[C@@H]4O[C@H](CO)[C@@H](O)[C@H](O)[C@H]4O)[C@@H]3[C@@]3(CO)O[C@@H]23)O[C@@H](C)[C@H](OC(=O)/C=C/c2ccccc2)[C@H]1OC(=O)/C=C/c1ccccc1 | 15.9% [at 32.5 µM] (inactive) | 
O=C1CCC=CC1(O)C(=O)OCc1ccccc1O[C@@H]1O[C@H](CO)[C@@H](O)[C@H](O)[C@H]1O (some centres undefined) | -18.8% [at 57.1 µM] (inactive) | 
COc1ccc([C@H]2CNC(=O)C2)cc1OC1CCCC1 | 14.4% (inactive) | 
C=C1C[C@@]23CCC4[C@@](C)(CCC[C@@]4(C)C(=O)OC)C2CC[C@@H]1C3 (some centres undefined) | 1.76% (inactive) | 
COc1cc(C2Oc3c(OC)cc(CCCO)cc3C2CO)ccc1O[C@H]1O[C@H](C)[C@@H](O)[C@H](O)[C@@H]1O (some centres undefined) | -6.75% [at 57.1 µM] (inactive) | 
Cc1nc(C)c(-c2ccc(C3CCC(CC(=O)O)CC3)cc2)nc1C(N)=O (centres undefined) | 11.2% (inactive) | 
O=C(OC[C@H]1O[C@H](O[C@]2(CO)O[C@H](CO)[C@@H](O)[C@@H]2O)[C@H](O)[C@@H](O)[C@@H]1O)c1ccccc1 | 12.4% [at 57.1 µM] (inactive) | 
CC(C)=CC/C=C(\C)[C@H]1CC[C@]2(C)[C@@H]1[C@H](O)C[C@@H]1[C@@]3(C)CC[C@H](O)C(C)(C)[C@@H]3[C@@H](O[C@@H]3O[C@H](CO)[C@@H](O)[C@H](O)[C@H]3O)C[C@]12C | 0% (inactive) | 
CC1CC(C(O)C(C)(C)O)OC2CC3(C)C4(C)CCC5C(C)(C)C(=O)CCC5(C)C4CCC3(O)C12O (centres undefined) | -11.7% [at 57.1 µM] (inactive) | 
Cc1cc(C)c2c(N)c(C(=O)NCc3ccc(Cl)cc3)sc2n1 | 47.1% (inactive) | 
CC1CCC2(OC1)OC1CC3C4CC=C5CC(O)CC(O[C@@H]6OC[C@@H](O)[C@H](O)[C@H]6O)C5(C)C4CCC3(C)C1(O)C2C (some centres undefined) | 23.9% [at 32.5 µM] (inactive) | 
CN1CCc2nc(C(=O)N[C@@H]3C[C@@H](C(=O)N(C)C)CC[C@@H]3NC(=O)C(=O)Nc3ccc(Cl)cn3)sc2C1 | -28.7% (inactive) | 
C=C[C@H]1CN2CC[C@H]1C[C@@H]2C(O)c1ccnc2ccc(OC)cc12 (some centres undefined) | 22.1% (inactive) | 
CC(C)(O)CC(CO)NC(=O)CC(O)CC(=O)Cc1ccccc1 (centres undefined) | -1.95% (inactive) | 
CC1(C)CC2C(O)c3cocc3CC(C)(O)C2C1 (centres undefined) | 14.1% (inactive) | 
CC(O)CCC1C(CO[C@@H]2O[C@H](CO)[C@@H](O)[C@H](O)[C@H]2O)CC(O)CC1(C)C (some centres undefined) | -5.97% (inactive) | 
C=CC(=O)Nc1cccc(Nc2nc(Nc3ccc(N4CCN(C(C)=O)CC4)cc3OC)ncc2C(F)(F)F)c1 | 35.9% (inactive) | 
Cn1c(=O)n(-c2ccc(C(C)(C)C#N)cc2)c2c3cc(C#Cc4cccnc4)ccc3ncc21 | -3.03% [at 57.1 µM] (inactive) | 

SMILES | activity change, negative = inhibition | Potency
CC1C(=O)CC2C3CCC(C(=O)O)C12CC3(C)CO (centres undefined) | -15.9% (inactive) | 
O=C(CSc1nc2c(c(=O)n1-c1ccccc1)SCC2)Nc1ccc(-c2ccccc2)cn1 | -19.7% (inactive) | 
Cc1ccc(NC(=O)C(=O)NC2CC(C)(C)NC(C)(C)C2)cc1 | 4.03% (inactive) | 
COC(=O)[C@@]1(c2ccc(C)cc2)C[C@H]1CN1CCC(O)(c2ccccc2)CC1 | 96.2% (inactive) | 
O=S(=O)(NCC1CC1)c1ccc(Nc2nccc(N3CCCc4cc(O)ccc43)n2)cc1 |  | 39.8 µM (active)
O=C(/C=C/c1cccc(S(=O)(=O)Nc2ccccc2)c1)NO | 20.1% [at 57.1 µM] (inactive) | 
C/C=C1\[C@H](OC2OC(COC3OC(CO)C(O)C(O)C3O)C(O)C(O)C2O)OC=C(C(=O)OC)[C@H]1CC(=O)OCCc1ccc(O)cc1 (some centres undefined) | -16.8% [at 32.5 µM] (inactive) | 
COC(=O)C12C(=O)C(C)=C(O)C1(C)C(C)=CC1C3(CO)CCC(O)C(C)(C)C3CCC12C (centres undefined) | -8.56% [at 57.1 µM] (inactive) | 
COc1c/c(=C2\C=c3ccccc3=N2)[nH]/c1=C\c1[nH]c(C)cc1C | 128% (inactive) | 
CC(C)C(CO)Nc1nc(Nc2cc(N)cc(Cl)c2)c2ncn(C(C)C)c2n1 (centres undefined) | 43% (inactive) | 
C=C[C@@](C)(O)CC/C=C(\C)C(=O)O[C@@H]1[C@@H]2O[C@]2(C)[C@H]2[C@H](O[C@@H]3O[C@H](CO)[C@@H](O)[C@H](O)[C@H]3O)OC=C[C@@]12O | 34.2% [at 57.1 µM] (inactive) | 
C[C@H](C(=O)NC1CCCC1)N(C(=O)Cn1nnc(-c2ccc3c(c2)OCO3)n1)C1CCCCC1 | 12.8% (inactive) | 
CC(O)/C=C/C1(O)C2(C)COC1(C)CC(O)C2 (centres undefined) | 7.65% (inactive) | 
c1cn2cc(-c3ccc4cn[nH]c4c3)nc(Nc3ccc(N4CCOCC4)cc3)c2n1 | 17.1% (inactive) | 
CC(C)=CCC[C@](C)(O[C@@H]1O[C@H](CO[C@@H]2O[C@H](CO)[C@@H](O)[C@H](O)[C@H]2O)[C@@H](O)[C@H](O)[C@H]1O)C1CC[C@]2(C)[C@@H]1[C@H](O)CC1[C@@]3(C)CC[C@H](O[C@@H]4O[C@H](CO)[C@@H](O)[C@H](O)[C@H]4O[C@@H]4O[C@H](CO)[C@@H](O)[C@H](O)[C@H]4O)C(C)(C)[C@@H]3CC[C@]12C (some centres undefined) | 2.66% [at 32.5 µM] (inactive) | 
COC1CC(O[C@H]2CC[C@@]3(C)C(=CC[C@]4(O)C3[C@H](OC(C)=O)[C@@H](OC(=O)c3ccccc3)[C@]3(C)[C@@H](C(C)=O)CC[C@@]34O)C2)OC(C)C1OC1CC(OC)C(OC2CC(OC)C(OC3OC(C)C(OC4OC(CO)C(O)C(O)C4O)C(OC)C3O)C(C)O2)C(C)O1 (some centres undefined) | 25.7% [at 19.1 µM] (inactive) | 
O=C1NC2CCc3nc4ccccc4c(=O)n3C2=Nc2ccccc21 (centres undefined) | 5.46% (inactive) | 
CC1(C)CC2C=C(C(=O)O)C3COC(=O)C(O)(CO)C23C1 (centres undefined) | -8.71% (inactive) | 
CCN(CC)Cc1ccc(C(=O)N(CCc2ccccc2OC)[C@@H]2CCNC2)cc1 | 16.6% [at 57.1 µM] (inactive) | 
